This is part of a sample that, as a whole, favours compounds with a hit. Of some 79,000 tested, about 15% had one in any assay. A number with no mark means an inactive call. The source made the active and inactive calls. Rule as the data show it: active = growth inhibition above about 70%; inactive = the rest.
Legend:
[1] = NCI Yeast Anticancer Drug Screen. Data for the rad50 strain (AID 155);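 also: 0% = growth of vehicle-only cultures of the same strain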; settings: S. cerevisiae rad50 strain growth inhibition, stronger effect = higher value
How it was run: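 Cells are treated with compound, grown, and their growth is then scored against vehicle-only cultures of the same repair-deficient yeast strain.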

[2] = NCI Yeast Anticancer Drug Screen. Data for the mec2-1 strain (AID 157); settings: S. cerevisiae mec2-1 strain, stronger effect = higher value
How it was run: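 Mutant yeast (mec2-1) grown with compound; growth inhibition relative to vehicle control reported.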

[3] = NCI Yeast Anticancer Drug Screen. Data for the sgs1 mgt1 strain (AID 161);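 also: 0% = growth of cultures given vehicle only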; settings: S. cerevisiae sgs1 mgt1 strain, stronger effect = higher value
How it was run: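 Percent growth inhibition was derived by comparing compound-exposed mutant yeast with vehicle-exposed cultures. The strain carries alterations in DNA damage repair.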

[4] = NCI Yeast Anticancer Drug Screen. Data for the cln2 rad14 strain (AID 165);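 also: 0% = growth equal to vehicle treated cultures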; settings: S. cerevisiae cln2 rad14 strain, stronger effect = higher value
How it was run: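 Readout is yeast growth inhibition versus vehicle-treated controls, using a strain with cln2 and rad14 alterations exposed to compound.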

[5] = NCI Yeast Anticancer Drug Screen. Data for the bub3 strain (AID 167); settings: S. cerevisiae bub3 mutant strain, stronger effect = higher value
How it was run: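 Part of a panel of yeast mutants defective in DNA damage repair or cell cycle regulation. Each strain is grown with compound, and inhibition is calculated relative to solvent-treated cultures.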

[6] = NCI Yeast Anticancer Drug Screen. Data for the mlh1 rad18 strain (AID 175); settings: S. cerevisiae mlh1 rad18 strain growth inhibition, stronger effect = higher value
How it was run: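 Genetically defined yeast (DNA repair-deficient) exposed to compounds; growth inhibition determined relative to vehicle.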

[7] = at 5.0 µM (retest, dose inferred, filed as 0.5)
[8] = at 50.0 µM (retest, dose inferred, filed as 5.0)

SMILES | growth inhibition [1, 7] | growth inhibition [1, 8] | growth inhibition ([1]; at 50.0 µM) | growth inhibition [2, 7] | growth inhibition [2, 8] | growth inhibition ([2]; at 50.0 µM) | growth inhibition [3, 7] | growth inhibition [3, 8] | growth inhibition ([3]; at 50.0 µM) | growth inhibition [4, 7] | growth inhibition [4, 8] | growth inhibition ([4]; at 50.0 µM) | growth inhibition [5, 7] | growth inhibition [5, 8] | growth inhibition ([5]; at 50.0 µM) | growth inhibition [6, 7] [%] | growth inhibition [6, 8] | growth inhibition ([6]; at 50.0 µM)
C1=C(CC2=C[P+](c3ccccc3)(c3ccccc3)C=C(c3ccccc3)O2)OC(c2ccccc2)=C[P+]1(c1ccccc1)c1ccccc1 | 17% | 96% (active) | 87.4% (active) | 8% | 98% (active) | 88% (active) | 35% | 98% (active) | 86.2% (active) | 25% | 98% (active) | 85.4% (active) | 32% | 98% (active) | 90.5% (active) | 6 | 95% (active) | 90.8% (active)
COc1cc(CC#N)c(NC(C)=O)cc1OC | 0% | -4% | -2.3% | -41% | -3% | 28.6% | 0% | -2% | -8.45% | 1% | -2% | 41% | -7% | -7% | 6.05% | -1 | -3% | 9.1%
C=CCOCCC(=O)OCC=C | 0% | -2% | 7% | 1% | 0% | 40.4% | 1% | -1% | 15.9% | -1% | 0% | 72.2% (active) | -2% | -1% | 67.4% | -1 | -1% | 70.8% (active)
CCn1nc(-c2ccccc2)c2c1N(C)c1ccccc1-n1c(-c3ccccc3)nnc1-2 | -1% | 49% | 98.7% (active) | -16% | 99% (active) | 99% (active) | 3% | 45% | 99.2% (active) | 14% | 98% (active) | 99% (active) | -11% | 99% (active) | 99.2% (active) | 7 | 98% (active) | 99.2% (active)
CCCCCCCCCCCCCC[N+]1(CC)CCCCC1 | 77% (active) | 99% (active) | 90.2% (active) | 99% (active) | 99% (active) | 91.3% (active) | 99% (active) | 100% (active) | 92.2% (active) | 84% (active) | 99% (active) | 89.8% (active) | 99% (active) | 99% (active) | 90.8% (active) | 67 | 99% (active) | 89.5% (active)
CCCCN(CCCC)CC(O)c1ccc2cc(Cl)c3ccccc3c2c1 (stereo not given) | 53% | 99% (active) | 99.6% (active) | 40% | 100% (active) | 99.7% (active) | 85% (active) | 100% (active) | 99.5% (active) | 41% | 99% (active) | 99.4% (active) | 57% | 99% (active) | 92.2% (active) | 63 | 100% (active) | 99.4% (active)
COc1cccc(C(c2cc3c(cc2O)OCO3)N2CCCC2)c1O (stereo not given) | 0% | 52% | 48.2% | 1% | 44% | 46.5% | -5% | 48% | 61.1% | -6% | 24% | 7.85% | 6% | 47% | 41.2% | -1 | 62% | 77% (active)
Cc1nc(-c2ccc(N=Cc3ccc(N(CCOS(C)(=O)=O)CCOS(C)(=O)=O)cc3Cl)cc2)c(C)s1 | 1% | 33% | 40.1% | -68% | -1% | 13.1% | 2% | 17% | 55.3% | 6% | -4% | -9.2% | 0% | -1% | -8.8% | 4 | 37% | 73% (active)
CC(C)C(=O)N1Cc2cc(Cl)cc(Cl)c2OC(=O)c2ccccc21 | 18% | 3% | 71% (active) | -1% | 17% | 36.1% | -13% | 3% | 43.6% | 32% | 47% | 48.7% | 19% | 28% | 52.9% | 4 | 11% | 57.9%
O=C(Oc1cc([N+](=O)[O-])ccc1Cl)Oc1cc([N+](=O)[O-])ccc1Cl | -6% | 97% (active) | 97.5% (active) | 0% | 99% (active) | 99.5% (active) | -7% | 99% (active) | 98.6% (active) | 0% | 98% (active) | 97.9% (active) | -9% | 98% (active) | 98.8% (active) | -5 | 98% (active) | 98.6% (active)
